# Experimental data: PubChem BioAssay
# Active and inactive are the calls of the source.
# Experiments:
# [1] = tested on: PRMT1 (protein arginine N-methyltransferase 1); test: small molecules binding arginine methyltransferase PRMT1 – biochemical, small-molecule microarray, 635 nm fluorescence, primary screen (AID 1088); conditions: higher = more signal;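 further: binding of Prmt1 protein to compounds spotted on small-molecule microarray slides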
# [2] = growth effects on S. cerevisiae YJM789 – YJM789 clinical isolate, OD600, 24 h, basal, primary screen (AID 1089); conditions: higher = more signal, called active from +8 up or from −8 down;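 further: growth of clinical yeast isolate S. cerevisiae YJM 789 seeded 1000 cells per well; test concentration not given here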
# [3] = S. pombe growth modifiers, basal conditions – strain 972, OD600, 24 h, no modulator, primary screen (AID 1090);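 further: basal condition with compound alone and no growth modifier present; test concentration not given here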; conditions: S. pombe 972 growth, higher = more signal, called active from +8 up or from −8 down
# [4] = budding yeast growth modifiers under rapamycin – strain BY4716, OD600, 96 h, primary screen (AID 1091); further: test concentration not given here; conditions: S. cerevisiae BY4716 + rapamycin, higher = more signal, called active from +8 up or from −8 down
# [5] = molecular target: Torsin-1A-interacting protein 2 (Homo sapiens) (UniProt Q8NFQ8); test: small molecules binding lysate-expressed LULL1 – cell lysate, human LULL1 lysate, 635/667 nm fluorescence, primary screen (AID 1092); conditions: small-molecule microarray, hLULL1 lysate binding, 635 nm fluorescence; higher = more signal;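 further: probe is lysate of COS7 cells overexpressing human LULL1; score merges per-feature 667 nm fluorescence with signal-to-noise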
# [6] = optical density change of DRC41 E. coli – strain DRC41, OD650, 24 h, E. coli filamentation project, primary screen (AID 1093);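 further: MC1000 strain lacking acrAB efflux and sulA so SOS filamentation is blocked; test concentration not given here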; conditions: E. coli DRC41 growth, higher = more signal, called active from +8 up or from −8 down
# [7] = probe aLefty2 binding to arrayed compounds – biochemical, biotinylated probe, 635/667 nm fluorescence, primary screen (AID 1094); conditions: small-molecule microarray, higher = more signal;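 further: score merges spot fluorescence near 667 nm with spot signal-to-noise ratio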
# [8] = tested on: Noggin (protein binding on small-molecule microarray); test: small molecules binding Noggin protein – biochemical, 635/667 nm fluorescence, primary screen (AID 1095); conditions: 635 nm fluorescence, higher = more signal;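 further: score merges 667 nm feature fluorescence with signal to noise over triplicate slides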
# [9] = molecular target: Neurogenic locus notch homolog protein 3 (Homo sapiens) (UniProt Q9UM47); test: small molecules binding NOTCH3 protein – biochemical, 635/667 nm fluorescence, primary screen (AID 1096); conditions: small-molecule microarray, 635 nm fluorescence, higher = more signal
# [10] = probe aEGFR binding to arrayed compounds – biochemical, biotinylated probe, 635/667 nm fluorescence, primary screen (AID 1097); conditions: small-molecule microarray, higher = more signal;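 further: probe is a biotinylated anti-EGFR antibody binding compounds printed on slides; score combines fluorescence near 667 nm and signal to noise of each spot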
# [11] = tested on: Plasmodium falciparum Sir2 (PF13_0152, Sir2A); test: Plasmodium falciparum Sir2A binding compounds – biochemical, small-molecule microarray, 635 nm fluorescence, primary screen (AID 1098); conditions: fluorescence 635 nm, higher = more signal;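 further: score merges spot fluorescence intensity with its signal-to-noise ratio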
# [12] = probe aDKK1 binding to arrayed compounds – biochemical, biotinylated probe, 635/667 nm fluorescence, primary screen (AID 1099); conditions: small-molecule microarray, higher = more signal;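 further: score merges 667nm spot fluorescence with signal to noise across triplicate slides; reference of the scale not given here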
# [13] = probe aCHRDL2 binding to arrayed compounds – biochemical, biotinylated probe, 635/667 nm fluorescence, primary screen (AID 1100); conditions: small-molecule microarray, higher = more signal
# [14] = change in splice reporter luminescence, either direction, cell-based, HEK293, spliceosome inhibition project, primary screen (AID 1101); conditions: HEK293 splicing luciferase reporter, 24 h, higher = more signal, called active from +8 up or from −8 down;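 further: HEK293 cells carrying a splicing-competent luciferase reporter gene; test concentration not given here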
# [15] = molecular target: Fibroblast growth factor 10 (Homo sapiens) (UniProt O15520); test: compounds binding fibroblast growth factor 10 – biochemical, small-molecule microarray, 635 nm fluorescence, primary screen (AID 1102); conditions: FGF10 binding, fluorescence 635 nm, higher = more signal
# [16] = tested on: glycogen synthase kinase-3 (GSK3A per assay name; protocol says GSK3B); test: compounds binding glycogen synthase kinase-3 – biochemical, small-molecule microarray, 635 nm fluorescence, GSK3A, primary screen (AID 1103); conditions: fluorescence 635 nm, higher = more signal; further: the record names both GSK3A and GSK3B
# [17] = molecular target: Epidermal growth factor receptor (Homo sapiens) (UniProt P00533); test: compounds binding epidermal growth factor receptor – biochemical, small-molecule microarray, 635 nm fluorescence, primary screen (AID 1104); conditions: EGFR binding, higher = more signal;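 further: score merges 667 nm emission intensity with spot signal to noise over triplicate slides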
# [18] = molecular target: Follistatin-related protein 3 (Homo sapiens) (UniProt O95633); test: compounds binding follistatin-related protein 3 – biochemical, small-molecule microarray, 635 nm fluorescence, primary screen (AID 1105); conditions: FSTL3 binding, higher = more signal;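 further: score merges emission near 667 nm and signal to noise per printed spot across three slides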
# [19] = molecular target: Dickkopf-related protein 1 (Homo sapiens) (UniProt O94907); test: small molecules binding DKK1 protein – biochemical, small-molecule microarray, 635 nm fluorescence scan, primary screen (AID 1106); conditions: higher = more signal;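 further: score merges emission near 667 nm with signal to noise over three replicate slides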
# [20] = tested on: Inhibin beta A chain (activin A); test: small molecules binding activin A – biochemical, small-molecule microarray, 635 nm fluorescence scan, primary screen (AID 1107); conditions: INHBA, higher = more signal;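 further: mouse activin A protein probed at 4.33 µg/mL on printed slides; score merges bound-protein fluorescence near 667 nm with spot signal-to-noise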
# Chain of Epidermal growth factor receptor (Homo sapiens) (P00533 whole entry, looked up): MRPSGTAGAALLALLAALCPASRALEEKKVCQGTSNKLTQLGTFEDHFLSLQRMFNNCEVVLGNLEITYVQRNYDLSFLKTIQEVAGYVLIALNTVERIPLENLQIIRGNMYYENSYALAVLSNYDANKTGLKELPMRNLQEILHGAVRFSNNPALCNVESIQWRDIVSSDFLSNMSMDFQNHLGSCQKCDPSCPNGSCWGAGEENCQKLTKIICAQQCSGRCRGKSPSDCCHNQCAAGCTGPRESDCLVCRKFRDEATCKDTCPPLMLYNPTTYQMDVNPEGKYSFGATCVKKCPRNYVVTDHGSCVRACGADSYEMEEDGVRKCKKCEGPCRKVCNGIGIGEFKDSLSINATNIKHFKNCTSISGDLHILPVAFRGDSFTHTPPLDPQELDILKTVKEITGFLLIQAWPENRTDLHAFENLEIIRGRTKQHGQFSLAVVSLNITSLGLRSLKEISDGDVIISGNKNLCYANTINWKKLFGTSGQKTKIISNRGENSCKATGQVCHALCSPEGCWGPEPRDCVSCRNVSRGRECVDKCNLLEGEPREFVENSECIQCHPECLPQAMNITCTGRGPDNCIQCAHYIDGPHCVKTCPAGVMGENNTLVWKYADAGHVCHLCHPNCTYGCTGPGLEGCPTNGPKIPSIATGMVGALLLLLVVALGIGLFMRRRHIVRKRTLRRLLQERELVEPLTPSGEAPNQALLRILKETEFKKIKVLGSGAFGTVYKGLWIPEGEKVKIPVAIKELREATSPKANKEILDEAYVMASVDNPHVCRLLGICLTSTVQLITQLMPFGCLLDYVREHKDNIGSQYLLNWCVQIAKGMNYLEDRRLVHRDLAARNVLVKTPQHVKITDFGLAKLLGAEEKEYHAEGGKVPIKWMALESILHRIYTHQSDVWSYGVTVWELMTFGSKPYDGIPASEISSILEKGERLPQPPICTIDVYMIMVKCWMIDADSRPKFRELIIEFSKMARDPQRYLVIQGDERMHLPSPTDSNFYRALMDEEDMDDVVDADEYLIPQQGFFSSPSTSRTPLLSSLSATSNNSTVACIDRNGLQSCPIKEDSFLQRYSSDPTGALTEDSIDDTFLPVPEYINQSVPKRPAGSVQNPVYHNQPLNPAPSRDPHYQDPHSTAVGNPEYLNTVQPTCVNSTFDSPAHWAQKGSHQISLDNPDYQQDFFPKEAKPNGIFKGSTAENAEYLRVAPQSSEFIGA
# Chain of Neurogenic locus notch homolog protein 3 (Homo sapiens) (Q9UM47 whole entry, looked up): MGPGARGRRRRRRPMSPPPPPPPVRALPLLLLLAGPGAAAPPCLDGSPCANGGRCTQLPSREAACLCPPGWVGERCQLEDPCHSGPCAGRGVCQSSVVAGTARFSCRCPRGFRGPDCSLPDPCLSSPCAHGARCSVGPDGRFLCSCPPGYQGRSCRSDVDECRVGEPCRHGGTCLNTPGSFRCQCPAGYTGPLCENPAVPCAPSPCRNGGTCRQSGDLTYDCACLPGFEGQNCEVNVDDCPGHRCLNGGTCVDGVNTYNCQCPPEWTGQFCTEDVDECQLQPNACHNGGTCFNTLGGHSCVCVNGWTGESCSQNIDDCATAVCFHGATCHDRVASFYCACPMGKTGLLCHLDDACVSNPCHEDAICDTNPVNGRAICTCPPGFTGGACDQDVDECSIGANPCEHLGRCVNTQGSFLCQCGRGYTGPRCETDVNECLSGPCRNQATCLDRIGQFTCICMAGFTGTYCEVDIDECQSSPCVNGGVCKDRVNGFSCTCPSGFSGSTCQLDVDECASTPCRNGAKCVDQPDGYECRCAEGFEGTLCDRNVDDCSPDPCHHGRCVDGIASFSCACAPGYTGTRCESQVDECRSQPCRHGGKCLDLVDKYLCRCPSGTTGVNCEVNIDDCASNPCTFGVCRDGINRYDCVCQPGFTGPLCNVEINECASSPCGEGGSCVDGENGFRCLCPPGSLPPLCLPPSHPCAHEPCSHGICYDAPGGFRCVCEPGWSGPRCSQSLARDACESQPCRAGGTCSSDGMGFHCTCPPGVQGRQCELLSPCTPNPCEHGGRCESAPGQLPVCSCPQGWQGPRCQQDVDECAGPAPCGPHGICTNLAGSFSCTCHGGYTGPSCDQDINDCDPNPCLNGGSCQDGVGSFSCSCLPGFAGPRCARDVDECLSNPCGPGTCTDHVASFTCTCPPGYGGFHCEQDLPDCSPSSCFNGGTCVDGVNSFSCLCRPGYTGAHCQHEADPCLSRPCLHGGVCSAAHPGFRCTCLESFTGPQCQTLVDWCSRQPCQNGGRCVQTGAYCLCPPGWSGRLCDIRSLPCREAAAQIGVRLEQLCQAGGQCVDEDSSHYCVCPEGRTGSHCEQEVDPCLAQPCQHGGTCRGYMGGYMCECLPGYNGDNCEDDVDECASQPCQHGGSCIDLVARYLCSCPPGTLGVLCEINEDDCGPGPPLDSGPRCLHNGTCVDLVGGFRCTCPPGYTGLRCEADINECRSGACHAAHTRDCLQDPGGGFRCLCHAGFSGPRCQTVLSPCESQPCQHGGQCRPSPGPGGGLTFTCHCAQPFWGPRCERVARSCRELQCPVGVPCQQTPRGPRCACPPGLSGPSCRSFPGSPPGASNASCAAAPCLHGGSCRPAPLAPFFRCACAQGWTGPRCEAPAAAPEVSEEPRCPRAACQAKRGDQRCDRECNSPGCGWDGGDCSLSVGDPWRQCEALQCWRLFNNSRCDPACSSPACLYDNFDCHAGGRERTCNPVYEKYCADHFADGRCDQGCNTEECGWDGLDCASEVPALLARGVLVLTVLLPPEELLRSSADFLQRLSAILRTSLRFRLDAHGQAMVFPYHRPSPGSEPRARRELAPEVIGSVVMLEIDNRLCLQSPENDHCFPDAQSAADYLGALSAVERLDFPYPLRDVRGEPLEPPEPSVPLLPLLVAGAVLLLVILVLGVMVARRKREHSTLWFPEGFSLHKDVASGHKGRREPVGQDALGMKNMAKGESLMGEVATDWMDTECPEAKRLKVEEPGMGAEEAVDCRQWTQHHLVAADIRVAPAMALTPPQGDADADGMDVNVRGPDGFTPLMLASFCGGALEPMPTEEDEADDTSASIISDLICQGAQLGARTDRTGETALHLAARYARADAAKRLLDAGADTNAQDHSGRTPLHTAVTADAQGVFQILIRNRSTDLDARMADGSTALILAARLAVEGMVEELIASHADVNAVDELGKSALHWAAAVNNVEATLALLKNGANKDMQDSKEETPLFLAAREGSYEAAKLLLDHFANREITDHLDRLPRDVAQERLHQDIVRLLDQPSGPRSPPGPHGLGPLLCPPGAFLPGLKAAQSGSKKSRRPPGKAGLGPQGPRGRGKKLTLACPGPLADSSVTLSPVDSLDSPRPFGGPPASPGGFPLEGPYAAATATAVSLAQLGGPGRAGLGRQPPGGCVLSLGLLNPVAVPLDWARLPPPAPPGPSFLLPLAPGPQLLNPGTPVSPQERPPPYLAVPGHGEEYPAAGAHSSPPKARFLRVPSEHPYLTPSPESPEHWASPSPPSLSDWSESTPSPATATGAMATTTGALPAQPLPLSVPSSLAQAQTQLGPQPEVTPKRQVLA
# Chain of Follistatin-related protein 3 (Homo sapiens) (O95633 whole entry, looked up): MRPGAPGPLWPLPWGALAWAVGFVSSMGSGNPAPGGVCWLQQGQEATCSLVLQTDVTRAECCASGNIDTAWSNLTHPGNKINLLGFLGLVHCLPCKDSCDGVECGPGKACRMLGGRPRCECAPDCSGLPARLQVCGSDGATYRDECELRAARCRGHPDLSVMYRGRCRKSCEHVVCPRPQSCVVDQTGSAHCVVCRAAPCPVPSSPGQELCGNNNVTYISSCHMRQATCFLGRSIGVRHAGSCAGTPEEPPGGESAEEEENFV
# Chain of Fibroblast growth factor 10 (Homo sapiens) (O15520 whole entry, looked up): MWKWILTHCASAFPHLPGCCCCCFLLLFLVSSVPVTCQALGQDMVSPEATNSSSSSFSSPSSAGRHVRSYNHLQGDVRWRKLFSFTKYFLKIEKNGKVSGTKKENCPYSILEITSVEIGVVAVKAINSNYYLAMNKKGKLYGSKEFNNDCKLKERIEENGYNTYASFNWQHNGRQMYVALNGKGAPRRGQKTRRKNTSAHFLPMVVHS
# Chain of Dickkopf-related protein 1 (Homo sapiens) (O94907 whole entry, looked up): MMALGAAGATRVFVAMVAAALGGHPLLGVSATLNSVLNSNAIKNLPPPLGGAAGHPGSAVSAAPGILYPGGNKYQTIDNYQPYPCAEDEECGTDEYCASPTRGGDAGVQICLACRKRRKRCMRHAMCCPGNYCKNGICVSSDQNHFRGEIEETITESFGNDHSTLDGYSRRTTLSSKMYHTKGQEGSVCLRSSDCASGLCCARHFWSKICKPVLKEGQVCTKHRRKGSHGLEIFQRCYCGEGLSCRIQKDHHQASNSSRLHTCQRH
# Chain of Torsin-1A-interacting protein 2 (Homo sapiens) (Q8NFQ8 whole entry, looked up): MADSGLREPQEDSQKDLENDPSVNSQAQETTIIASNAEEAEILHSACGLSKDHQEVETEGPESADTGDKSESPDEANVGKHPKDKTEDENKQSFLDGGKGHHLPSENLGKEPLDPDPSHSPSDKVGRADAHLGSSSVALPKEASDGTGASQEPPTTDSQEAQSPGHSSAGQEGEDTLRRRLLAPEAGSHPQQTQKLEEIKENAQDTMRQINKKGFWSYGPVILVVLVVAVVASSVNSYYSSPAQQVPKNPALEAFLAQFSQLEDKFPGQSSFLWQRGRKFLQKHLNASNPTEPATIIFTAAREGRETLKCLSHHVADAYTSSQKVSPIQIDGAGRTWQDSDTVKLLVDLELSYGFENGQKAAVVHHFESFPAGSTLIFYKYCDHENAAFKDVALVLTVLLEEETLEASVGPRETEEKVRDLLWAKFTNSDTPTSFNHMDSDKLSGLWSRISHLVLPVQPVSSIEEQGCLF
Structure (SMILES),composite z-score [1],z-score [2],z-score [3],z-score [4],composite z-score [5],z-score [6],composite z-score [7],composite z-score [8],composite z-score [9],composite z-score [10],composite z-score [11],composite z-score [12],composite z-score [13],z-score [14],composite z-score [15],composite z-score [16],composite z-score [17],composite z-score [18],composite z-score [19],composite z-score [20]
CC(C)=NOC[C@@H](O)[C@H]1O[C@@H]2OC(C)(C)O[C@@H]2[C@H]1O,0.956,0.51 (inactive),0.0819 (inactive),0.243 (inactive),0.178,0.132 (inactive),0.19,0.625,0.498,0.0727,0.231,-0.0464,-0.364,0.211 (inactive),0.392,0.892,0.487,0.434,0.58,0.5
C[C@H]1CC[C@H]2C(=O)O[C@H](CO)CN2[C@@H]1c1ccc(Br)cc1,0.995,-1.57 (inactive),-16.2 (active),-3.33 (inactive),0.139,1.88 (inactive),-0.141,0.417,-0.811,-0.0738,-0.233,-0.198,-0.372,-0.202 (inactive),-0.111,-0.348,0.0844,-0.378,-0.106,0.829
COC(=O)C(C(=O)OC)C1CCCC(=O)C1 (stereo not given),-0.734,0.069 (inactive),0.389 (inactive),0.751 (inactive),0.291,-0.195 (inactive),-0.0362,0.365,0.655,-0.0952,0.377,-0.207,-0.618,-0.388 (inactive),0.755,0.772,0.399,0.508,0.978,0.151
CCOC(=O)CCN1C(=O)[C@H]2[C@H]3[C@H](O)[C@H](O)CC(=NOCC=C(C)CCC=C(C)C)[C@H]3CC[C@H]2C1=O,0.467,0.273 (inactive),-0.215 (inactive),-0.188 (inactive),0.0139,0.857 (inactive),0.287,0.386,0.089,0.106,-0.319,0.28,-0.154,0.0511 (inactive),0.245,-0.709,0.52,-0.789,-0.185,-1.82
C[C@@H]1CC[C@H]2C(=O)O[C@@H](COc3ccc(C(C)(C)C)cc3)CN2[C@H]1c1ccc(Br)cc1,0.76,0.267 (inactive),-0.0416 (inactive),-0.264 (inactive),0.456,0.113 (inactive),-0.159,0.307,-0.288,-0.0326,0.418,-0.251,-0.427,0.0739 (inactive),0.0543,0.158,-0.0032,0.0224,0.191,0.0996
CCN1C(=O)[C@H]2[C@H]3[C@H](O)[C@H](O)CC(=NNC(=O)OCc4ccccc4)[C@H]3CC[C@H]2C1=O,-0.72,-0.0067 (inactive),0.0826 (inactive),-0.144 (inactive),-0.3,-0.667 (inactive),0.0166,0.667,-0.169,-0.132,-0.0508,0.0829,0.877,-0.45 (inactive),0.186,-0.493,-0.198,-0.0353,-0.26,0.0251
COC(=O)[C@H](CCSC)NC(=O)CC=C[C@@H](C)CO,1.53,0.0662 (inactive),0.319 (inactive),0.451 (inactive),1.3,0.612 (inactive),-0.0944,1.54,0.703,0.493,-0.0481,-0.34,-1.47,-0.0982 (inactive),1.26,1.28,1.53,1.46,1.97,-1.91
O=C1[C@H]2[C@H]3[C@H](O)[C@H](O)CC(=NO[C@@H]4O[C@H](CO)[C@@H](O)[C@H](O)[C@H]4O)[C@@H]3CC[C@H]2C(=O)N1C1CCCCC1,0.112,0.0081 (inactive),-0.159 (inactive),-0.291 (inactive),0.301,-0.166 (inactive),-0.174,0.662,0.749,-0.111,0.203,-0.275,-0.458,-0.155 (inactive),0.57,0.607,0.46,0.542,0.353,-0.224
